In PubChem BioAssay (NCATS):
Inconclusive results are not listed. A call without a number means that no potency is given here. Activity calls are given as the source filed them. Calls come from the whole dose curve.

assay: Cytotoxicity counterscreen for inhibitors of SARS-CoV-2 cell entry (AID 1645845); conditions: cell viability (SARS-CoV-2 entry assay cells); series mostly up to 57.1 µM; note: nearly all actives have a fitted effect of over 50% in size
Text: Assay Provider: Wei Zheng, Ph.D.
National Center for Advancing Translational Sciences, National Institute of Health, Rockville, MD.
SARS-CoV-2 spike protein, within the viral envelope, mediates viral attachment and infection of host cells. The SARS-CoV-2 spike protein specifically binds to the host receptor ACE2 (Angiotensin-converting enzyme 2). This interaction promotes endocytosis of the viral particle, additional events lead to viral-host cell membrane fusion and release of the viral contents, allowing viral replication.
While SARS-CoV-2 requires BSL-3 facilities for live virus work, pseudo-typed partices (PP) that incorporate SARS-CoV-2 spike proteins without replication elements could facilitate studies on viral entry mechanisms in a BSL-2 setting. This PP cell entry assay could also enable screening of small molecule compound libraries in BSL-2 setting to identify inhibitors of SARS-CoV-2 cell entry. To eliminate false positive compounds, ATP content cytotoxicity assay was screened in the same cell line.
SEQUENCE No. (e.g., 1, 2, 3, etc.); […] (e.g., Cells, Incubation, Reagent, etc.); VALUE and DESCRIPTION.
1. Cells. Seed 1500 HEK293-ACE2 cells (Expi293F with stable expression of human ACE2) in 2 uL/well media (DMEM, 10% FBS, 1x L-glutamine, 1x Pen/Strep, 1 ug/ml puromycin) in white 1536-well assay plates (Greiner #782073).
2. Incubation. Incubate at 37 C with 5% CO2 overnight (~16 h).
3. Compounds. Dispense 23 nL/well compounds in DMSO via pin transfer.
4. Incubation. Incubate for 1 h at 37C 5% CO2.
5. Reagent. Dispense 2 uL/well of media (DMEM, 10% FBS, 1x L-glutamine, 1x Pen/Strep, 1 ug/ml puromycin).
6. Incubation. Incubate at for 48h at 37C 5% CO2
7. Reagent. Dispense 4 uL/well of ATPLite 1step luminescence assay reagent (PerkinElmer #6016739).
8. Incubation. Incubate for 15 min at room temperature.
9. Detection. Read luminescence signal (Viewlux plate reader, PerkinElmer). Data was normalized with wells containing cells as 100%, and wells without cells (media only control) as 0%.

SMILES | Potency | outcome | activity change, negative = cytotoxicity
C[N+](C)(C)CCCCCCCCCC[N+](C)(C)C | inactive | – | –
C[C@@H](O)[C@H](N)C(=O)O | inactive | – | –
O=C(CCCN1CCN(c2ccc(F)cc2)CC1)NC1c2ccccc2CSc2ccccc21 (stereo not given) | inactive | – | –
CC1COC2(c3ccccc3Cl)c3cc(Cl)ccc3NC(=O)CN12 (stereo not given) | inactive | – | –
CCC1NC(=O)c2cc(S(N)(=O)=O)c(Cl)cc2N1 (stereo not given) | inactive | – | –
CCCCOc1ccc(C(=O)CCN2CCCCC2)cc1 | inactive | – | –
CCN(CC)CCCC(C)Nc1c2ccc(Cl)cc2nc2ccc(OC)cc12 (stereo not given) | inactive | – | –
C=CCOc1ccccc1OCC(O)CNC(C)C (stereo not given) | inactive | – | –
NC(N)=NCCC[C@H](N)C(=O)O | – | inactive [at 5.25 µM] | –
CSc1ccc(C(=O)c2[nH]c(=O)[nH]c2C)cc1 | inactive | – | –
COc1ccc(CN(CCN(C)C)c2ncccn2)cc1 | inactive | – | –
C#C[C@]1(O)CC[C@H]2[C@@H]3CCc4cc(O)ccc4[C@H]3CC[C@@]21C | inactive | – | –
CCCOC(C(=O)OC1CCN(C)CC1)(c1ccccc1)c1ccccc1 | inactive | – | –
CCCCN(CCN(CCCC)C(=O)N1CCOCC1)C(=O)N1CCOCC1 | inactive | – | –
O=C(O)/C=C/c1ccc(Cn2ccnc2)cc1 | inactive | – | –
CCCCNc1ccc(C(=O)OCCN(C)C)cc1 | inactive | – | –
NC(N)=N/N=C/c1c(Cl)cccc1Cl | inactive | – | –
CN(C)CCC(c1ccccc1)c1ccccn1 (stereo not given) | inactive | – | –
O=C1CC2(CCCC2)CC(=O)N1CCCCN1CCN(c2ncccn2)CC1 | inactive | – | –
C[N+]12CCC(CC1)C(OC(=O)C(O)(c1ccccc1)c1ccccc1)C2 (stereo not given) | inactive | – | –

SMILES | Potency | outcome | activity change, negative = cytotoxicity
CCN1CCN(c2cc(-c3ccc(F)cc3)c3c(n2)CCCCCC3)CC1 | inactive | – | –
COc1ccc2c(c1)c(CC(=O)O)c(C)n2C(=O)c1ccc(Cl)cc1 | inactive | – | –
CC[C@H]1C[C@H]2[C@@H]3CCC4=CC(=O)CC[C@@H]4[C@H]3CC[C@]2(C)[C@H]1O | inactive | – | –
CCCCCOc1ccc(C2SC(=O)NC2=O)cc1OCC (stereo not given) | inactive | – | –
NC(=O)Cc1cccc(C(=O)c2ccccc2)c1N | inactive | – | –
N[C@@H](Cc1c[nH]c2ccc(O)cc12)C(=O)O | inactive | – | –
CC(C)C(=O)Nc1cccc(C2CN3CCSC3=N2)c1 (stereo not given) | inactive | – | –
CN1CCN(c2cc3c(cc2F)c(=O)c(C(=O)O)cn3-c2ccc(F)cc2)CC1 | inactive | – | –
OC[C@@H](O)[C@H](O)[C@H](O)[C@@H](O)CO | inactive | – | –
CCC(=O)c1ccc(O)cc1 | inactive | – | –
Clc1ccc(C(OCCN2CCCCC2)c2ccccc2)cc1 (stereo not given) | inactive | – | –
N[C@@H](CSSC[C@H](N)C(=O)O)C(=O)O | – | – | 0.929% [at 0.702 µM] (inactive)
CC(=O)O[C@]1(C(C)=O)CC[C@H]2[C@@H]3C=C(Cl)C4=CC(=O)CC[C@]4(C)[C@H]3CC[C@@]21C | inactive | – | –
C=CCc1ccccc1OCC(O)CNC(C)C (stereo not given) | inactive | – | –
CN(C)CCOC(c1ccccc1)c1ccccc1 | inactive | – | –
Cc1ccc2nc(N)[nH]c(=O)c2c1Sc1ccncc1 | inactive | – | –
CC(C)[N+](C)(CCC(C(N)=O)(c1ccccc1)c1ccccc1)C(C)C | inactive | – | –
CC(=O)c1ccc2c(c1)N(CCCN(C)C)c1ccccc1S2 | inactive | – | –
NC(CSCC(=O)O)C(=O)O (stereo not given) | inactive | – | –
CC(COc1ccccc1)NC(C)C(O)c1ccc(O)cc1 (stereo not given) | inactive | – | –
